Compound activity deposited in PubChem by The Scripps Research Institute Molecular Screening Center.
An excerpt weighted towards active compounds, which were near 3.4% of everything screened.
MITF inh: human MITF inhibition, primary screen; inhibition, % at 2.6 µM; AlphaScreen MITF homodimerization, bead proximity signal; O75030; actives 0.91% (n = 650,000); AID 1259374; in the data active = inhibition above about 50%
FBW7 act: human FBW7 E3 ligase activation, primary screen. Q969H0. AlphaScreen FBW7–phospho-cyclin E peptide binding, activator screen. normalized activity (activation), % at 26.1 µM. actives 0.13% (n = 650,000); in the data active = normalized activity above about 1.9%;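 note: purified mutant Fbw7 with reduced substrate affinity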
TEAD-YAP block: TEAD-YAP interaction inhibition; HEK-TIYL cells, TEAD-Gal4/YAP UAS-luciferase luminescence; inhibition, % at 9.12 µM; actives 1.4% (n = 640,000); AID 1259422; in the data active = inhibition above about 32%
GPR151 ag: human GPR151 activation. Q8TDV0. PathHunter beta-arrestin GPR151 cells, luminescence. AID 1508602. actives 1% (n = 650,000). activation, % at 11.2 µM; in the data active = activation above about 4.9%
Target sequence (Q8TDV0 whole entry, looked up): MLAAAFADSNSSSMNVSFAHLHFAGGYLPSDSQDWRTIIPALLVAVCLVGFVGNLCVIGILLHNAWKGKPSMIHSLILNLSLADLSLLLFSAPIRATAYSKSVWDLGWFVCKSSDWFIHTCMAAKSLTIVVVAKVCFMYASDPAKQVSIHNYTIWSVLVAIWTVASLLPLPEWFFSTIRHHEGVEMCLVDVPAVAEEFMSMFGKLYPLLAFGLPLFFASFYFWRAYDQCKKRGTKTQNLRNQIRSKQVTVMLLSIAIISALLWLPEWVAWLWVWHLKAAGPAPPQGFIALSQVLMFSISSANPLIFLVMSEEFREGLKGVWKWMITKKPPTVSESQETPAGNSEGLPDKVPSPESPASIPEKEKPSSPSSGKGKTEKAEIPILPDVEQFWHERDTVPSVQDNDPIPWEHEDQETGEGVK
MITF inh conf: human MITF inhibition, confirmation; inhibition, % at 2.6 µM; AID 1259372; AlphaScreen MITF homodimerization, biotin/His-MITF beads; shares compounds with MITF inh; actives 16% (n = 4,700);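 active = inhibition above a cutoff derived from the DMSO control wells, cut at about 28% in these data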;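 note: inhibitors lower the bead chemiluminescence by keeping MITF from dimerizing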
AlphaScreen DR: AlphaScreen optical interference, dose response counter-screen; shares compounds with MITF inh; AlphaScreen optical interference counterscreen, cell-free; IC50, µM; actives 6% (n = 480); call rule not given here
AS interf ctr: AlphaScreen optical interference, counter-screen | shares compounds with MITF inh | AID 1259376 | actives 7.6% (n = 4,700) | LysRS AlphaScreen counterscreen, signal interference, triplicate | inhibition, % at 2.6 µM;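 active = inhibition above a cutoff derived from the DMSO control wells, cut at about 30% in these data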
Large screens that a line does not name were inactive (follow-up assays come after a bar, where shown).

CCCCCCCN=C(C)C1=C(O)CC(C)(C)CC1=O	none
O=c1[nH]c(CN(CCO)Cc2nc3sccc3c(=O)[nH]2)nc2sccc12	MITF inh 78 | MITF inh conf 47 | AS interf ctr 100
COc1ccc(Cl)cc1C(=O)NNC(=O)COc1ccc2c(C)cc(=O)oc2c1	MITF inh 64.3 | MITF inh conf inactive | AS interf ctr inactive
Cc1cccn2cc(-c3ccc(NC(=O)CC(C)C)cc3)nc12	none
COc1ccc(CN2CCN(C(=O)c3ccncc3)CC2)cc1OC	MITF inh 70 | MITF inh conf inactive | AS interf ctr inactive
c1cn(-c2ccc(Nc3nc4ncnc(NCCN5CCOCC5)c4[nH]3)cc2)cn1	MITF inh 88 | MITF inh conf inactive | AS interf ctr inactive
O=c1[nH]cccc1-c1ccc(Nc2nccc(-c3ccc4nc(C5CC5)[nH]c(=O)c4c3)n2)cc1	MITF inh 64.4 | MITF inh conf 62.0 | AlphaScreen DR inactive | AS interf ctr inactive
FC(F)(F)c1ccccc1CN1CCN(C2C3CC4CC(C3)CC2C4)CC1 (stereo not drawn)	MITF inh 75.8 | MITF inh conf inactive | AS interf ctr inactive
O=C(CCc1ccco1)Nc1ccc(-c2cn3c4c(nnc3n2)CCCC4)cc1	MITF inh 72 | MITF inh conf 58 | AlphaScreen DR inactive | AS interf ctr inactive
c1ccc(N2CCCC2=Nc2ccncc2)cc1	MITF inh 68.4 | MITF inh conf inactive | AS interf ctr inactive
COCCn1c(CCC(=O)NCc2ccc(C)cc2)nc2cccnc21	none
COC(=O)c1ccccc1NC(=O)c1cc(S(=O)(=O)N2CC(C)CC(C)C2)c(C)o1 (stereo not drawn)	none
CCOc1cccc(OCCN2CC(C)OC(C)C2)c1 (stereo not drawn)	MITF inh 53 | MITF inh conf inactive | AS interf ctr inactive
CC(C)NC(=O)CN1C(=O)C(c2ccccc2)Oc2cccnc21 (stereo not drawn)	none
COc1ccc2c(c1)C(c1ccc(F)cc1)(C(C)C)C(=O)N2 (stereo not drawn)	none
COc1ccc(N2C(=O)CSC2c2c(F)cccc2Cl)cc1 (stereo not drawn)	none
CCOc1cc(CN2CCN(Cc3cccc(Cl)c3)CC2)ccc1OC	none
Cc1cc(OCCOCCN2CCN(C)CC2)cc(C)c1Cl	MITF inh 62 | MITF inh conf inactive | AS interf ctr inactive
Cc1sc(NC(=O)c2ccc(Cl)s2)c(C(N)=O)c1C	none
CN(C)CCN(C)Cc1ccc(F)c(F)c1	MITF inh 51 | MITF inh conf inactive | AS interf ctr inactive
O=C(NCCCNCCCNC(=O)c1ccc(/C=N/O)nc1)c1ccc(/C=N/O)nc1	MITF inh 69 | MITF inh conf 49 | AS interf ctr 100
O=C(CCCCCn1nnc2ccccc2c1=O)N1CCC(O)(c2cccc(C(F)(F)F)c2)CC1	MITF inh 74.2 | MITF inh conf inactive | AS interf ctr inactive
COc1ccccc1N1CCCn2c1nc1c2c(=O)n(Cc2ccccc2)c(=O)n1C	none
COc1cccc(CNCC(=O)Nc2ccc(N3CCCCCC3)cc2)c1	MITF inh 53 | MITF inh conf inactive | AS interf ctr inactive
COc1ccc(-c2nc(SCC(=O)O)c3c(=O)n(C)c(=O)n(C)c3n2)cc1	none
CCCN1C(=O)C(O)(CC(=O)c2ccccc2OC)c2cc(Br)ccc21 (stereo not drawn)	none
O=C(O)CSCc1nc2ccsc2c(=O)[nH]1	none
COc1ccc(OC)c(CN(C)C2CCN(C)CC2)c1	none
O=C(Nc1ccc(F)c([N+](=O)[O-])c1)c1ccc(-c2ccc(Cl)cc2)o1	none
COc1ccc(-c2csc3ncc(C(=O)NCC(C)(C)C)c(=O)n23)cc1	none
OCCN1CCN(c2cc(-c3cccnc3)nc(-c3ccccn3)n2)CC1	none
Nc1nc2c(nc(NCc3ccccc3)n2C2OC(CO)C(O)C2O)c(=O)[nH]1 (stereo not drawn)	none
COc1ccc(CNC(=O)c2cnn3c2NC(c2ccc4c(c2)OCO4)CC3C(F)(F)F)cc1 (stereo not drawn)	MITF inh 68.3 | MITF inh conf inactive | AS interf ctr inactive
O=C(Nc1ccc(F)cc1)/C(Cl)=C/c1ccccc1	none
O=C(NCCCO)c1ccc(/C=N/O)nc1	none
O=Cc1cccn1-c1ccc(C(=O)O)cc1	MITF inh 67 | MITF inh conf 64 | AlphaScreen DR inactive | AS interf ctr inactive
COc1ccc(CCNc2nc(Nc3cccc(N(C)C)c3)ncc2C)cc1	none
CCOc1ccc(-n2c(=S)sc3c(=O)n(-c4ccccc4)c(SCc4nc5ccccc5[nH]4)nc32)cc1	none
CCOc1cc(CN2CCN(C3CCCC3)CC2)ccc1OC	MITF inh 53 | MITF inh conf inactive | AS interf ctr inactive
N#Cc1ccsc1NC(=O)CNCC1CCCO1 (stereo not drawn)	MITF inh 60 | MITF inh conf inactive | AS interf ctr inactive
OC1CCN(c2ccc(Nc3nccc(-c4cc(F)cc(N5CCN(C6CC6)CC5)c4)n3)cc2)CC1	none
CCCSc1nc(N2CCCCC2)c2c(c1C#N)CCCC2	MITF inh 66 | MITF inh conf inactive | AS interf ctr inactive
O=C1c2ccccc2C(=O)N1CCCCN(C(=O)c1cc([N+](=O)[O-])ccc1Cl)c1ccc(Cl)cc1	MITF inh 68.1 | MITF inh conf inactive | AS interf ctr inactive
COc1ccc(CN2CCN(C(=O)c3cccnc3)CC2)c(OC)c1	none
COc1ccc(S(=O)(=O)N2CCN(Cc3cc(OC)c(OC)c(OC)c3)CC2)cc1	MITF inh 56 | MITF inh conf inactive | AS interf ctr inactive
COc1ccc(C[C@@H]2NC(=O)[C@H]3CN(C(=O)NCc4ccccc4)CCN3C2=O)cc1	MITF inh 79 | MITF inh conf 72 | AlphaScreen DR inactive | AS interf ctr inactive
N#Cc1cc([N+](=O)[O-])ccc1NC(=O)CSc1cccc[n+]1[O-]	none
Cc1ccc(C(c2ccc(C)o2)c2ccccc2N)o1	MITF inh 67.1 | MITF inh conf inactive | AS interf ctr inactive
COc1ccccc1NC(=O)CC(NCc1ccccn1)C(=O)O (stereo not drawn)	MITF inh 100 | MITF inh conf 106 | AS interf ctr 100
C/C(=C\c1ccco1)CN1CCOc2ccc(C(O)c3cccnc3)cc2C1 (stereo not drawn)	none
COc1cccc(CN2CCC(C(=O)NC3CCCCCC3)CC2)c1	MITF inh 65 | MITF inh conf inactive | AS interf ctr inactive
CCN(CC(=O)Nc1ccc2c(c1)OCCO2)CC(=O)Nc1ccccc1C(F)(F)F	MITF inh 88.8 | MITF inh conf inactive | AS interf ctr inactive
